Source: PubChem BioAssay AID1159580 (chemical genetic matrix, 2015)
Where “and” joins values, the source holds several entries; their conditions need not be identical. Identical values can stand only once. Out of some 5,500 compounds screened, about 2,000 (36%) were called active. Roughly 18% stayed inconclusive and do not appear here. Rule as the data show it: active = normalized growth mostly below about 0.91 (no sharp cut-off); inconclusive = no clear call, values can overlap the other calls; inactive = mostly above about 0.92. The list shows a part of the results.

Test: chemical genetic growth profiling, strain panel (AID 1159580);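 also: tested at 20 µM; growth read once vehicle control cultures reached saturation at 30 °C; 1 = growth at the plate median or of vehicle wells; lower values mean less growth of the strain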
Settings: S. cerevisiae deletion strains, growth OD

Measured: normalized growth

CCC(/C=C/[C@@H](C)[C@H]1CCC2C3CC=C4C[C@@H](O)CC[C@]4(C)C3CC[C@@]21C)C(C)C (some centres undefined)
inactive: locus YAL013W, strain DEP1, active compounds read low 0.999 | locus YAL021C, strain ccr4, active compounds read low 1.02 | locus YAL026C, strain drs2, active compounds read low 0.935 | locus YAL030W, strain snc1, active compounds read low 0.99 | locus YBL061C, strain skt5, active compounds read low 0.997 | locus YBR009C, strain hhf1, active compounds read low 0.972 | locus YBR021W, strain FUR4, active compounds read low 1.04 | locus YBR023C, strain chs3, active compounds read low 0.988 | locus YBR171W, strain sec66, active compounds read low 0.985 | locus YBR229C, strain ROT2, active compounds read low 0.993 | locus YBR231C, strain swc5, active compounds read low 0.988 | locus YBR279W, strain paf1, active compounds read low 0.994 | locus YCL011C, strain gbp2, active compounds read low 0.968 | locus YCL016C, strain dcc1, active compounds read low 1 | locus YCL029C, strain bik1, active compounds read low 1 | locus YCL061C, strain MRC1, active compounds read low 1.01 | locus YCL069W, strain vba3, active compounds read low 0.99 | locus YCR088W, strain abp1, active compounds read low 0.994 | locus YDL005C, strain med2, active compounds read low 0.983 | locus YDL035C, strain GPR1, active compounds read low 1.02 | locus YDL040C, strain nat1, active compounds read low 0.987 | locus YDL074C, strain BRE1, active compounds read low 0.992 | locus YDL101C, strain DUN1, active compounds read low 1.01 | locus YDL185W, strain tfp1, active compounds read low 0.986 | locus YDL192W, strain arf1, active compounds read low 0.986 | locus YDR001C, strain nth1, active compounds read low 0.991 | locus YDR069C, strain doa4, active compounds read low 1.01 | locus YDR101C, strain arx1, active compounds read low 0.987 | locus YDR137W, strain rgp1, active compounds read low 0.931 | locus YDR150W, strain NUM1, active compounds read low 1.02 | locus YDR159W, strain sac3, active compounds read low 0.959 | locus YDR162C, strain NBP2, active compounds read low 1.02 | locus YDR195W, strain ref2 0.963 | locus YDR297W, strain sur2, active compounds read low 0.991 | locus YDR318W, strain mcm21, active compounds read low 0.987 | locus YDR334W, strain swr1, active compounds read low 0.988 | locus YDR335W, strain msn5, active compounds read low 0.982 | locus YDR388W, active compounds read low 0.989 | locus YDR392W, strain spt3, active compounds read low 0.894 | locus YDR502C, strain sam2, active compounds read low 0.992 | locus YEL003W, strain gim4, active compounds read low 0.982 | locus YEL037C, strain rad23, active compounds read low 0.976 | locus YEL061C, strain CIN8 (second series), active compounds read low 0.979 | locus YEL061C, strain CIN8, active compounds read low 0.999 | locus YER015W, strain faa2, active compounds read low 1 | locus YER016W, strain bim1, active compounds read low 0.979 | locus YER110C, active compounds read low 0.995 | locus YER111C, strain swi4, active compounds read low 0.99 | locus YER155C, strain BEM2 (second series), active compounds read low 0.993 | locus YER155C, strain BEM2, active compounds read low 0.986 | locus YER167W, strain BCK2, active compounds read low 0.997 | locus YFR010W, strain ubp6, active compounds read low 0.997 | locus YGL078C, strain dbp3, active compounds read low 0.991 | locus YGL086W, strain mad1, active compounds read low 1.02 | locus YGL167C, strain pmr1, active compounds read low 0.975 | locus YGL173C, strain kem1, active compounds read low 0.983 | locus YGL227W, strain vid30, active compounds read low 0.985 | locus YGL240W, strain doc1, active compounds read low 0.998 | locus YGL248W, strain PDE1, active compounds read low 1 | locus YGL253W, strain hxk2, active compounds read low 0.962 | locus YGR135W, strain pre9, active compounds read low 0.989 | locus YGR252W, strain gcn5, active compounds read low 0.971 | locus YHR013C, strain ard1, active compounds read low 0.957 | locus YHR027C, strain rpn1, active compounds read low 0.996 | locus YHR030C, strain SLT2, active compounds read low 1 and 0.954 | locus YHR079C, strain IRE1 (second series), active compounds read low 0.991 | locus YHR079C, strain IRE1, active compounds read low 0.964 | locus YHR094C, strain hxt1, active compounds read low 0.995 | locus YHR129C, strain ARP1, active compounds read low 0.999 | locus YHR142W, strain chs7, active compounds read low 1.02 | locus YHR200W, strain rpn10, active compounds read low 0.981 | locus YIL066C, strain RNR3, active compounds read low 1 | locus YIL073C, strain SPO22, active compounds read low 1 | locus YIL125W, strain kgd1, active compounds read low 1.02 | locus YIR030C, strain dcg1, active compounds read low 1 | locus YJL092W, strain hpr5, active compounds read low 0.998 | locus YJL095W, strain BCK1 (second series), active compounds read low 0.997 | locus YJL095W, strain BCK1, active compounds read low 1.01 and 0.976 | locus YJL115W, strain asf1, active compounds read low 0.993 | locus YJL129C, strain trk1, active compounds read low 1.01 | locus YJL134W, strain LCB3, active compounds read low 0.997 | locus YJL154C, strain vps35, active compounds read low 0.981 | locus YJL164C, strain tpk1, active compounds read low 1 | locus YJL166W, strain qcr8, active compounds read low 0.981 | locus YJL168C, strain set2, active compounds read low 0.997 | locus YJL187C, strain SWE1 (second series), active compounds read low 1 | locus YJL187C, strain SWE1, active compounds read low 0.993 | locus YJR043C, strain POL32, active compounds read low 1.04 | locus YJR066W, strain TOR1, active compounds read low 0.929 | locus YKL009W, strain mrt4, active compounds read low 1.02 | locus YKL068W, active compounds read low 0.994 | locus YKL085W, strain MDH1 (second series), active compounds read low 0.993 | locus YKL085W, strain MDH1, active compounds read low 0.993 | locus YKL160W, strain elf1, active compounds read low 1.04 | locus YKR001C, strain vps1, active compounds read low 1.02 | locus YKR026C, strain gcn3, active compounds read low 0.984 | locus YKR091W, strain srl3, active compounds read low 0.99 | locus YLL001W, strain dnm1, active compounds read low 1 | locus YLL026W, active compounds read low 1.01 | locus YLL041C, strain sdh2, active compounds read low 1 | locus YLR027C, strain aat2, active compounds read low 0.984 | locus YLR039C, strain RIC1, active compounds read low 0.964 | locus YLR058C, strain SHM2, active compounds read low 0.998 | locus YLR102C, strain apc9, active compounds read low 0.992 | locus YLR113W, strain HOG1, active compounds read low 0.951 | locus YLR221C, strain rsa3, active compounds read low 1 | locus YLR258W, strain gsy2, active compounds read low 0.991 | locus YLR262C, strain YPT6 (second series), active compounds read low 0.917 | locus YLR262C, strain YPT6, active compounds read low 1.01 | locus YLR268W, strain sec22, active compounds read low 0.987 | locus YLR320W, strain mms22, active compounds read low 0.998 | locus YLR330W, strain CHS5, active compounds read low 1 | locus YLR342W, strain FKS1 (second series), active compounds read low 1.05 | locus YLR342W, strain FKS1, active compounds read low 0.986 | locus YLR357W, strain rsc2, active compounds read low 1.03 | locus YLR370C, strain arc18, active compounds read low 0.988 | locus YLR371W, strain rom2, active compounds read low 0.999 | locus YLR384C, strain iki3, active compounds read low 0.982 | locus YLR418C, strain cdc73, active compounds read low 1.03 | locus YML016C, strain PPZ1, active compounds read low 0.991 | locus YML032C, strain rad52, active compounds read low 0.994 | locus YML120C, strain ndi1, active compounds read low 0.99 | locus YML124C, strain tub3, active compounds read low 0.992 | locus YMR058W, strain fet3, active compounds read low 0.984 | locus YMR078C, strain ctf18, active compounds read low 0.987 | locus YMR125W, strain sto1, active compounds read low 0.975 | locus YMR129W, active compounds read low 1 | locus YMR205C, strain PFK2, active compounds read low 0.981 | locus YMR223W, strain ubp8, active compounds read low 0.974 | locus YMR231W, strain pep5, active compounds read low 0.99 | locus YMR263W, strain SAP30, active compounds read low 1.02 | locus YMR307W, strain GAS1, active compounds read low 1.11 | locus YNL067W, strain RPL9B, active compounds read low 1.02 | locus YNL071W, strain lat1, active compounds read low 0.986 | locus YNL128W, strain TEP1, active compounds read low 1 | locus YNL183C, strain NPR1, active compounds read low 0.904 | locus YNL209W, strain ssb2, active compounds read low 0.993 | locus YNL233W, strain BNI4, active compounds read low 1.02 | locus YNL248C, strain rpa49, active compounds read low 0.987 | locus YNL250W, strain rad50, active compounds read low 0.991 | locus YNL271C, strain bni1, active compounds read low 0.99 | locus YNL298W, strain CLA4, active compounds read low 1 | locus YNL307C, strain MCK1, active compounds read low 1.01 | locus YNL322C, strain KRE1 (second series), active compounds read low 0.989 | locus YNL322C, strain KRE1, active compounds read low 0.995 | locus YNR049C, strain mso1, active compounds read low 0.979 | locus YNR052C, strain pop2, active compounds read low 0.983 | locus YOL012C, strain htz1 1.17 | locus YOL147C, strain pex11, active compounds read low 0.992 | locus YOR001W, strain rrp6, active compounds read low 1.01 | locus YOR061W, strain CKA2, active compounds read low 1 | locus YOR069W, strain VPS5, active compounds read low 0.992 | locus YOR070C, strain gyp1, active compounds read low 0.976 | locus YOR080W, strain dia2, active compounds read low 0.989 | locus YOR083W, strain WHI5, active compounds read low 1.05 | locus YOR106W, strain vam3, active compounds read low 0.999 | locus YOR136W, strain idh2, active compounds read low 0.995 | locus YOR144C, strain elg1, active compounds read low 0.987 | locus YOR184W, strain ser1, active compounds read low 1 | locus YOR231W, strain MKK1, active compounds read low 0.984 | locus YOR265W, strain rbl2, active compounds read low 0.989 | locus YOR270C, strain vph1, active compounds read low 0.909 | locus YOR290C, strain snf2, active compounds read low 0.921 | locus YOR316C, strain cot1, active compounds read low 0.989 | locus YPL051W, strain arl3, active compounds read low 1.01 | locus YPL078C, strain atp4, active compounds read low 1.01 | locus YPL106C, strain sse1, active compounds read low 0.996 | locus YPL240C, strain hsp82, active compounds read low 1.02 | locus YPL256C, strain CLN2, active compounds read low 0.962 | locus YPR119W, strain clb2, active compounds read low 0.99 | locus YPR141C, strain kar3, active compounds read low 0.994 | locus YPR163C, strain tif3, active compounds read low 0.997 | locus YPR167C, strain met16, active compounds read low 0.992 | strain wtn01, active compounds read low 0.996
